Out of some 370,000 compounds screened, about 4,100 (1.1%) were called active. The sample holds actives, similar compounds and a random draw of the others, so the mix is not that of the screen. Unmarked numbers belong to inactive results.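 How the source made its calls: active means inhibition above the mean over all tested compounds plus 3 SD (cut at about 3.6% in these data); inactive means the rest.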

The assay is described as follows: relief of DAX-1 repression of SF-1 activity – cell-based, luminescence, SF-1 (NR5A1), full-length DAX-1, primary screen (AID 652010).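 Further: 0% = DAX-1 cells with DMSO and 100% = cells lacking DAX-1 with DMSO.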 Particulars: HEK293T StAR-luciferase reporter, SF-1/DAX-1 repression relief; at 6.8 µM; stronger effect = higher value. A general note: In a reporter assay the amount or activity of a reporter protein is the signal.
By inhibition is commonly meant the drop in the measured response relative to a control, in per cent. For `COc1ccc(/C(N)=N/OC(=O)Oc2ccccc2)cc1`, the inhibition was -0.74%.

Regarding `O=C(Nc1cccc(F)c1)NC1CCCCCCC1`, the inhibition was 4.46% (active).

Consider `Cc1ccc(C(=O)NNC(=O)c2ccc3c(c2)OCCO3)cc1`, for which the inhibition was 5.23% (active).

As for `CCOc1ccc(-c2nnc(-c3ccco3)o2)cc1`, the inhibition was 6.66% (active).

Regarding `c1ccc2[nH]c(-c3nc4ccccc4[nH]3)nc2c1`, the inhibition was 5.77% (active).

`COc1ccccc1Oc1ccc(N/C=C2/CCCC2=O)cc1`: the inhibition was 0.78%.

On to `CC1(C)NC(=O)N(CC(=O)N2CCN(S(=O)(=O)c3ccccc3F)CC2)C1=O`, for which the inhibition is -1%.

As for `O=C(N/N=C\C1CC=CCC1)c1ccc(Br)o1` (stereo not drawn), the inhibition is 8.53% (active).

As for `CC(C)(C)n1nc2c(c1NC(=O)c1ccc(S(=O)(=O)N3CCCC3)cc1)CS(=O)C2` (stereo not drawn), the inhibition is -0.67%.

As to `Fc1ccccc1-c1cc2cc3c(cc2cn1)OCO3`, the inhibition was 1.9%.

As to `COC(=O)c1ccc(CN2C(=O)NC(c3ccccc3)(c3ccccc3)C2=O)o1`, the inhibition was 0.15%.

For the compound `CSc1ncnc2c1ncn2CCCNCc1cccs1`, the inhibition is 0.19%.

Regarding `COC(=O)C[C@H]1CC[C@H]2[C@H](COc3ccc(NC(=O)C4CC4)cc3C(=O)N2C)O1`, the inhibition is 1.68%.

`O=C(CSc1nc2ccccc2n1Cc1ccccc1)NNC(=S)Nc1ccccc1`: the inhibition was -1.17%.

Consider `CCOc1ccc(NS(=O)(=O)c2ccc(C(=O)NCC(c3ccccc3OC)N3CCCC3)cc2)cc1` (stereo not drawn), for which the inhibition was 1.1%.

Regarding `CC(C)N1CCCCC(NC(=O)C(C)(C)C)C1=O` (stereo not drawn), the inhibition is -0.67%.

`COc1ccc(CN(CCN2CCOCC2)C(=O)c2ccc(C)cc2)cc1OC`: the inhibition is 1.29%.

In the case of `c1ccc2sc(NN=C3CCCC3)nc2c1`, the inhibition is 4.11% (active).

`Cn1c(SCC(=O)NC2CCCCC2)nnc1-c1cc2ccccc2o1`: the inhibition was -0.14%.

Take `CC(C)N(Cc1nnc(-c2ccc(Cl)cc2)o1)C(=O)C1=COCCO1`: the inhibition is -1.6%.

As for `CC(C)C[C@H]1CN([C@@H](CC(C)C)CN2CCC[C@@H]2CN2C(=O)C(=O)NC[C@@H]2Cc2ccccc2)C(=O)C(=O)N1CCc1ccccc1`, the inhibition was -1.31%.

As to `CCC(=O)Nc1ccc(-c2ccc(N3CCCCC3)nn2)cc1`, the inhibition is 4.53% (active).

For the compound `O=C(NCc1cccs1)c1ccc2c(c1)ncn2C1CCCC1`, the inhibition is 0.35%.

For the compound `Cc1cccc(OC(C)C(=O)N2CCc3ccccc3C2)c1` (stereo not drawn), the inhibition is -0.08%.

For `Cn1nc(-c2ccccc2)c(CSc2cccc(Cl)c2)c1Cl`, the inhibition is -0.99%.

For `O=C(Nc1ccc(F)cc1)c1cc2c(s1)CCCC2`, the inhibition is 2.02%.

For the compound `O=C(NC1CCCC1)C1CSCCS(=O)(=O)N1Cc1ccccc1` (stereo not drawn), the inhibition is 0.54%.

Regarding `COc1ccc(C2CC(c3cccs3)=Nc3ccccc3S2)cc1OC` (stereo not drawn), the inhibition was 1.16%.

In the case of `O=C1Nc2ccccc2C1=NN=Cc1ccco1`, the inhibition was -1.23%.

In the case of `O=C(NCCc1ccccc1)c1c[nH]c2ccc(F)cc2c1=O`, the inhibition is -0.4%.

For the compound `CC(C)CNc1cccc2c1S(=O)(=O)N(Cc1cn(Cc3ccc(Cl)cc3)nn1)Cc1ccccc1O2`, the inhibition was -0.85%.

`Cc1ccc(S(=O)(=O)N2CCN(C(=O)COC(=O)CNC(=O)c3ccc(C(C)(C)C)cc3)CC2)c(C)c1`: the inhibition is -0.26%.

Turning to `Nn1c(SCC(=O)N2c3ccccc3Sc3ccccc32)nnc1-c1n[nH]c2c1CCC2`, the inhibition was -0.89%.

The values are drawn from PubChem BioAssay AID652010 (The Scripps Research Institute Molecular Screening Center, 2013).
